Data from article PMC4336329 (PLoS ONE, 2015).
In all, about 310,000 compounds went through this assay and about 14,000 (4.5%) showed an effect of 50% or more. The effect is printed as a negative number. Shown is part of a subset that was picked to be rich in strong results.

Target: human ether-à-go-go-related gene (hERG) potassium channel (human, UniProt Q12809)
Experiment: primary screen, population patch clamp on CHO cells stably expressing hERG; higher = less effect of the substance
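Note: peak tail current of the secondary pulse compared with the same well before compound.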

human ether-à-go-go-related gene (hERG) potassium channel, sequence (Q12809 whole entry, looked up): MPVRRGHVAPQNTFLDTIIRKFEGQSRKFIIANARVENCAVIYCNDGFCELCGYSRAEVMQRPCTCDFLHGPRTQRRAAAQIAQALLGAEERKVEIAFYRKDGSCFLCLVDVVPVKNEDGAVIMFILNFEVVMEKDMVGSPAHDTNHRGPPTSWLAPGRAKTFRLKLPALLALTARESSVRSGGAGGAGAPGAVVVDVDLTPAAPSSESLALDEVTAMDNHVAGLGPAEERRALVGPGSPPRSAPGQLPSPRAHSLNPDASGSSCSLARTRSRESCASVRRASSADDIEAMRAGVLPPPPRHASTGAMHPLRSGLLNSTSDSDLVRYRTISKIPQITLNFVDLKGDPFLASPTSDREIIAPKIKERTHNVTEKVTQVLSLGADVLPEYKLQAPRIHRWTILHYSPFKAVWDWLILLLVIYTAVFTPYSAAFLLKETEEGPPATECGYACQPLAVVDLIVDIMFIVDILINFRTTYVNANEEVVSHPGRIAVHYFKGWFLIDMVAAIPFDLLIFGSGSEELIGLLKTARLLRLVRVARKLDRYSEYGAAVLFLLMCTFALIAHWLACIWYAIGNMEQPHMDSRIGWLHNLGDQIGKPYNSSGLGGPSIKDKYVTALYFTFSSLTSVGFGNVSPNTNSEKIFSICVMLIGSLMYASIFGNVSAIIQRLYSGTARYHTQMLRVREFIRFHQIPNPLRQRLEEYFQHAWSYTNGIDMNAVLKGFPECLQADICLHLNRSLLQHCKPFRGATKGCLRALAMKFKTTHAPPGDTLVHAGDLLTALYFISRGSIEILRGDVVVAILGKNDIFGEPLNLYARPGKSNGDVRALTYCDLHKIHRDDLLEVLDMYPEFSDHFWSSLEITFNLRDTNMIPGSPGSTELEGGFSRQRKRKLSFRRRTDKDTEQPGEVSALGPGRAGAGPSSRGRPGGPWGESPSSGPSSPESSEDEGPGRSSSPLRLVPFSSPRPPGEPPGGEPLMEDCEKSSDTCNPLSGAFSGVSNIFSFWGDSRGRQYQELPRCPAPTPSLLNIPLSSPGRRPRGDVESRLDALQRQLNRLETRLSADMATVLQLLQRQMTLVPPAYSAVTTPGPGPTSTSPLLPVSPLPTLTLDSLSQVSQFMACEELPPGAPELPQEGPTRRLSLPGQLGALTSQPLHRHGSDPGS

| SMILES | hERG current change (%, negative = inhibition) at 10uM [%] |
| --- | --- |
| Cn1c(=O)c2c(ncn2C)n(C)c1=O | 10.1 |
| Cc1ccc(C)c(-c2ccc(=O)n(Cc3c(F)cccc3Cl)n2)c1 | 3.88 |
| O=c1[nH]c(/C=C\c2ccc(O)c(O)c2)nc(O)c1[N+](=O)[O-] | 16.2 |
| Cc1nn(-c2ccc(F)cc2)c(C)c1CN1CCN(CCC(C)C)C(CCO)C1 (stereo not shown) | -36.3 |
| COc1cc(CC(=O)NNC(=O)c2cc(C)oc2C)cc(OC)c1OC | 24.1 |
| CCc1cccc(NC(=O)COC(=O)c2cc([N+](=O)[O-])ccc2N2CCOCC2)c1 | -7.99 |
| C[n+]1ccn(CC(=O)c2ccc(Cl)cc2)c1.[Br-] | -3.61 |
| COCCOC1CCN(C(=O)c2cc(COc3ccc(-n4cncn4)cc3)on2)CC1 | -22.8 |
| Cc1csc2nc(COC(=O)c3cccc(N(C)C)c3)cc(=O)n12 | -32.5 |
| COCc1c(C(=O)NCC2COc3ccccc3O2)oc2ccccc12 (stereo not shown) | -30.1 |
| O=C(OCc1nnc(-c2ccccc2)o1)c1cc2ccccc2cc1O | 8.95 |
| O=C(Nc1ccnn1C1CCN(Cc2ccccc2OC(F)F)CC1)c1cccc(F)c1 | -52.4 |
| CCOC(=O)C1C2C=CC3(CN(Cc4ccccc4)C(=O)C13)O2 (stereo not shown) | 13.7 |
| O=C(OCCC1Oc2cccnc2NC1=O)c1ccc(F)cc1 (stereo not shown) | 12.6 |
| CCN(CC)CC(=O)N1c2ccccc2Sc2ccccc21 | 1.42 |
| C/C(=N\NC(=O)c1[nH]c2c([N+](=O)[O-])cc(C)cc2c1-c1ccccc1)c1cccnc1 | 6.67 |
| CC(Oc1ccccc1)C(=O)N1CCN(C(=O)C(C)Oc2ccccc2)CC1 (stereo not shown) | 8.52 |
| CC1(C)C2CC=C(CN3CCC(O)CC3)C1C2 (stereo not shown) | -7.45 |
| O=c1cc(-c2ccc(O)c(O)c2)oc2cc(O)c(C3OC(CO)C(O)C(O)C3O)c(O)c12 (stereo not shown) | 3.72 |
| Cl.c1ccc(COc2ccccc2CNCc2cccnc2)cc1 | -8.89 |
| CCN(CC#CCC(O)(c1ccccc1)C1CCCC1)C(C)C.Cl (stereo not shown) | -18.9 |
| CCOC(=O)N1CCC(NCCNC(=O)c2ccc(F)cc2)CC1.Cl | -25.2 |

| SMILES | hERG current change (%, negative = inhibition) at 10uM [%] |
| --- | --- |
| Cc1ccccc1C(=O)OC1OC(=O)C(Cl)=C1Nc1ccc(C(=O)O)cc1 (stereo not shown) | 24.4 |
| COC(=O)c1ccc(CN2CCN(Cc3ccccc3)C(CCO)C2)cc1 (stereo not shown) | -16.5 |
| O=C(O)c1cccc(N(CCO)CCO)c1 | -1.13 |
| Cn1c(=O)c2c(nc(CN3CCN(C(=O)c4ccco4)CC3)n2Cc2ccc(Cl)cc2)n(C)c1=O | -64.8 |
| CCCOP(=O)(c1ccc(N(C)C)cc1)C(O)c1cc(OC)ccc1OC (stereo not shown) | 0.331 |
| Cc1ccc(C(=O)Nc2ccccc2C(=O)NCc2ccccc2)cc1 | 5.63 |
| Cn1cnnc1SCC(=O)NN(c1ccccc1)c1ccccc1 | 28.6 |
| O=C(O)c1cccn2c(=O)c3ccccc3nc12 | 13.1 |
| Clc1cccc(Cl)c1OCCOCCNCc1ccccc1.O=C(O)C(=O)O | -31.2 |
| O=[N+]([O-])c1ccc(N2CCOCC2)cc1N1CCCCC1 | -5.12 |
| COc1ccc(C(=O)NC(=S)Nc2ccc3[nH]c(=O)[nH]c3c2)cc1 | 15.5 |
| CC(=NCC1CCCO1)C1=C(O)CC(C)(C)CC1=O (stereo not shown) | -5.04 |
| Cc1nc(N2CCN(c3ccccn3)CC2)c2c(C)c(C(=O)Nc3ccc(Br)cc3C)sc2n1 | 11.6 |
| N#Cc1ccc(OCCN2CCc3ccccc3C2)cc1 | -45.2 |
| Nc1c(Cl)cc(C2=NCCn3c2c2ccc([N+](=O)[O-])cc2[n+]3[O-])cc1Cl | -54.8 |
| O=C(Nc1ccccc1C(=O)O)c1ccc(NC(=O)c2ccc(Br)o2)cc1 | 11.7 |
| CCOc1ccc(Oc2ccc(C(F)(F)F)cc2NC(=O)C2=COCCO2)cc1 | 13.6 |
| COc1cccc2cc(C(C)=O)oc12 | 15.5 |
| COCc1ccc(CN2CCC(n3nccc3NC(=O)CCOc3ccccc3)CC2)o1 | -0.748 |
| COc1ccc2[nH]cc(C(=O)CN(C)C)c2c1 | 9.06 |
| CCOC(=O)/C(C#N)=C/C=C1/C=CC=CN1C | 3.01 |
| O=C(O)c1ccc(NC(=O)c2ccccc2NC(=O)c2cccc(F)c2)cc1 | 20.2 |

| SMILES | hERG current change (%, negative = inhibition) at 10uM [%] |
| --- | --- |
| O=C(OCC1OC(Oc2ccc(O)cc2)C(O)C(O)C1O)c1ccccc1 (stereo not shown) | 14.5 |
| N#Cc1ccsc1NC(=O)CN1CCN(c2ccccc2)CC1 | 1.63 |
| O=C(Cc1ccc(Cl)cc1Cl)OCC(=O)N1CCN(C(=O)c2ccco2)CC1 | -57.6 |
| CN1CCN(S(=O)(=O)c2ccc3c4c(cccc24)C(=O)N3)CC1 | -0.59 |
| Cc1ccc(-n2c(C)nnc2SCC(=O)N2CCc3ccccc3C2)cc1C | -21.9 |
| COCCCNC(=O)[C@H](CSCc1ccccc1)N1Cc2ccccc2C1=O | -14.5 |
| O=C(O)C1=C[C@@H](c2ccc(C(F)(F)F)cc2)C[C@@H](OCc2ccc(CO)cc2)O1 | 16.7 |
| COc1ccccc1-n1cnnc1SCC(=O)c1ccc[nH]1 | -0.89 |
| O=C(OCc1ccccc1)/C(=C/c1cccc(Br)c1)NC(=O)c1ccco1 | -52.5 |
| OCCC1CN(Cc2ccc(C(F)(F)F)cc2)CCN1Cc1ccccc1 (stereo not shown) | -56.8 |
| Cc1ccc(NC(=O)C(=O)NCCN2CCN(C(=S)Nc3ccccc3)CC2)cc1 | -19.1 |
| COCCN(C(=S)Nc1ccc(C)cc1)C(C)c1cccnc1 (stereo not shown) | -22.9 |
| COc1ccc(N2CCN(C(=O)CSc3nnc4n3C(C)(C)Cc3ccccc3-4)CC2)cc1 | -23.8 |
| COc1ccc(NC(=O)CN2CCN(CC(=O)Nc3ccccc3Cl)CC2)cc1 | -74.1 |
| COc1ccc(C2C(C#N)=C(N)Oc3n[nH]c(C)c32)cc1CN1CCN(c2ccc(F)cc2)CC1 (stereo not shown) | -65.6 |
| COc1ccc(CNC(=O)CN(Cc2ccc(OC)cc2)C(=O)CCC(=O)Nc2ccccn2)cc1 | -64.4 |
| CC(=O)Nc1ccc(NC(=O)/C=C/c2ccc3c(c2)OCO3)cc1 | 13 |
| NC(=O)CSc1nnc(-c2ccncc2)n1-c1ccc(Cl)cc1 | -21.5 |
| O=C(COc1ccccc1)N1CCN(S(=O)(=O)c2ccc(Cl)cc2)CC1 | -2.27 |
| Cl.O=C(NCCCn1ccnc1)c1ccc(S(=O)(=O)N2CCCCCC2)cc1 | -7.07 |
| COC(=O)[C@@]1(Cc2ccc(OC)cc2)[C@H]2c3cc(C(=O)N(C)C)n(CCc4ccc(OC)c(Br)c4)c3C[C@H]2CN1C(=O)c1ccccc1 | 11.4 |
| COc1ccc(C(=S)N2CCOCC2)cc1OC(=O)c1ccc([N+](=O)[O-])cc1 | -63 |

| SMILES | hERG current change (%, negative = inhibition) at 10uM [%] |
| --- | --- |
| CCn1c(SCC(=O)N/N=C/C=C/c2ccccc2[N+](=O)[O-])nnc1-c1ccccc1 | -36.6 |
| COc1ccc(S(=O)(=O)N2CCCCCC2)cc1C(=O)N1CCN(c2ccccc2C)CC1 | -48 |
| CN(C)C(CNC(=O)CCc1c[nH]c2ccccc12)c1ccccc1 (stereo not shown) | -5.7 |
| CCOC(=O)C1(Cc2cccc(F)c2)CCN(C2CCOCC2)CC1 | -63.5 |
| O=C1COc2ccc(N3C(=O)c4ccccc4C3=O)cc2N1 | 27.5 |
| Cc1cc(C)n2c(Nc3ccc4c(c3)OCCO4)c(-c3ccccc3)nc2n1 | -16.7 |
| CCOc1ccc(C(=O)OC2CC3CCC(C2)N3C)cc1.Cl (stereo not shown) | -30 |
| Cc1ccc(C(OCCN(C)C)c2cccc(C(F)(F)F)c2)cc1.O=C(O)/C=C\C(=O)O (stereo not shown) | -58.6 |
| S=C(Nc1cccc(Cl)c1)N(CCCN1CCCC1)Cc1cccn1Cc1ccc(Cl)cc1 | -22.7 |
| O=[N+]([O-])c1ccc2c3n([n+]([O-])c2c1)CCN=C3c1ccc(Cl)cc1 | -29.6 |
| CCOC(=O)C1CCN(c2nc3cc(OC)ccc3cc2C#N)CC1 | -16 |
| CN(C)S(=O)(=O)c1ccc(N2CCCC2)c(C(=O)N2CCN(S(=O)(=O)c3cccc(F)c3)CC2)c1 | -10.7 |
| COc1ccc(C(=O)COC(=O)CNC(=O)C2CCCCC2)c(OC)c1 | -11 |
| O=C(CN1CCC2(CC1)OCCO2)c1ccc2cc[nH]c2c1 | -15.2 |
| Cc1ccc(C(=O)Nc2nc3ccccc3c(=O)s2)cc1 | 15.9 |
| Cc1nc2c(C)cccc2c2c1CCN2c1ccccc1F | -62.4 |
| COc1ccc(CC2(CO)CCN(S(=O)(=O)c3sccc3C)CC2)cc1 | -20.9 |
| O=S(=O)(NCC(c1cccnc1)N1CCN(Cc2ccccc2)CC1)c1ccc(Cl)cc1 (stereo not shown) | -78.3 |
| COc1cc(CCCN2C(=S)NC[C@@H]2CC2CCCCC2)cc(OC)c1OC | -1.89 |
| CCCCCc1ccc(CC(=O)O)cc1 | 11.4 |
| CCN1CCN(c2ccc(NC(=O)COc3ccc([N+](=O)[O-])cc3)cc2)CC1 | -54.3 |
| O=C(Nc1ncn[nH]1)c1ccc(S(=O)(=O)N2CCOCC2)cc1 | -5.88 |
